Measurements as given in PubChem BioAssay AID1569 (National Center for Advancing Translational Sciences (NCATS), 2009).
Inconclusive results are not listed. Calls of active or inactive are those of the source. Calls follow the shape of the dose curve; as a rule, active = well fitted inhibition curve with a large enough effect; inconclusive = small, poorly fitted or top-dose-only effect, or effect the other way, or another doubt; inactive = no such curve, though single readings can be large or run the other way.

Assay: Confirmation Concentration-Response Assay for lipid storage modulators; also: nearly all actives have a fitted effect of over 80% in size
Settings: Drosophila S3 cells, lipid droplet BODIPY/CellTracker ratio, 18-24 h; series mostly up to 46.1 µM
How it was run: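 Cells at 5,000/well received compound as a titration plus oleic acid (added as 400 uM solution) and were incubated 18–24 h at 24 °C. BODIPY 493/503 lipid signal and CellTracker Red cell count were read by 488-nm laser-scanning cytometry. Activity was normalised to 20 uM Triacsin C.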
Potency is read from the fitted curve at half-maximal effect.

Row | Compound | Potency
1 | Cc1ccc(C)c(S(=O)(=O)N2CCN(CC(=O)Nc3sccc3C#N)CC2)c1 | 9.96 µM (active)
2 | CCOC(=O)C1(Cc2ccc(Cl)cc2)CCN(C(C)Cc2ccc(O)c(OC)c2)CC1 (stereo unspecified) | 11.2 µM (active)
3 | CCOc1ccc(CCNC(=O)COC(=O)c2cccc(N(C)C)c2)cc1OCC | 0.396 µM (active)
4 | COc1cccc(-n2nnnc2SCC(=O)NCCc2ccc(OC)c(OC)c2)c1 | inactive
5 | Cc1cc(Nc2ccccc2)nc(NCc2ccccc2)n1 | 11.2 µM (active)
6 | CCC(=O)c1ccc(OCC(=O)Nc2ccc(N3CCOCC3)cc2N2CCOCC2)cc1 | inactive
7 | N#Cc1ccsc1NC(=O)CN1CCN(S(=O)(=O)c2cc(Cl)ccc2Cl)CC1 | 2.5 µM (active)
8 | Cn1cc(CNCc2ccc(OC(F)(F)F)cc2)c(-c2ccc3c(c2)OCCO3)n1 | 6.28 µM (active)
9 | CCOC(=O)c1cc2c(ccn2C)n1CC(=O)N1C(C)CCCC1C (stereo unspecified) | 11.2 µM (active)
10 | CCOc1ccc(CCNC(=O)COC(=O)/C=C/c2ccccc2)cc1OCC | 3.53 µM (active)
11 | COc1ccc(CCNC(=O)CCCn2nc(C)n3ccnc3c2=O)cc1OC | inactive
12 | COC(=O)c1c(-c2c(Cl)cccc2Cl)noc1NC(=O)NN1CCOCC1 | 2.5 µM (active)
13 | CCNC(=O)NC1(C(=O)N2CCC(Cc3ccccc3)CC2)CCCCC1 | inactive
14 | COc1ccc(-c2nc(C)ncc2N=Nc2ccccc2)cc1 | 25 µM (active)
15 | CCN1CCN(Cc2ccc(NC(=O)c3ccc(C)c(NC(=O)c4c[nH]c5cc(C(F)(F)F)ccc5c4=O)c3)cc2C(F)(F)F)CC1 | 8.88 µM (active)
16 | Cc1cc(C)c(Cc2c(C)nc3c(C(=O)NCc4ccco4)cnn3c2C)c(C)c1 | 7.05 µM (active)
17 | CSCCC(NS(=O)(=O)c1ccc2c(c1)OCCO2)C(=O)N(C)Cc1ccc(C)cc1 (stereo unspecified) | inactive
18 | COC(c1ccccc1)c1nnc(CCC(=O)NC2C3CC4CC(C3)CC2C4)o1 (stereo unspecified) | 5.6 µM (active)

Row | Compound | Potency
19 | O=C(CSc1nnc2c(n1)[nH]c1ccccc12)Nc1cccc(S(=O)(=O)N2CCOCC2)c1 | 15.8 µM (active)
20 | CN1CCN(C(=O)C2(NC(=O)NCc3ccccc3)CCCCC2)CC1 | inactive
21 | COc1ccc(CCNC(=O)CCCOc2cccc(C)c2C)cc1OC | inactive
22 | CCOc1ccc(CCNC(=O)COC(=O)/C=C/c2ccc(C)o2)cc1OCC | 0.499 µM (active)
23 | COc1ccc(CCNC(=O)COc2cc(O)c3c(c2)OC(C)(C)CC3=O)cc1OC | inactive
24 | CCOC(=O)C1CCN(C(=O)C2(NC(=O)Nc3ccccc3Cl)CCCCC2)CC1 | 0.628 µM (active)
25 | COc1ccc(CCNC(=O)CCC(=O)c2cccs2)cc1OC | inactive
26 | COC(=O)c1ccccc1NC(=O)c1ccc(C#N)cc1 | 1.12 µM [activator] (active)
27 | COc1cccc(C(=O)O[C@@H]2[C@H](Cc3ccccc3)NS(=O)(=O)[C@H]3C[C@@H]4C=C[C@]23O4)c1 | 11.2 µM (active)
28 | C1=C(CCNc2ncnc3c2[nH]c2ccccc23)CCCC1 | 0.996 µM (active)
29 | Cc1cc(C(=O)O[C@H]2[C@H](C)NS(=O)(=O)[C@H]3C[C@@H]4C=C[C@]23O4)cc([N+](=O)[O-])c1 | inactive
30 | COc1ccc(/C=C(/NC(=O)c2cccs2)C(=O)Nc2ccc(C)cc2)cc1OC | 0.25 µM (active)
31 | CNc1cccc2c1C(=O)c1ccccc1C2=O | 6.28 µM (active)
32 | COc1ccc(CCNC(=O)c2cc3sc(Cl)cc3n2C)cc1OC | inactive
33 | CCOc1ccc(CCNC(=O)c2cc3sccc3n2C)cc1OCC | 0.705 µM (active)
34 | CCOc1ccc(CCNC(=O)Cn2cccc2C(=O)c2ccccc2C)cc1OCC | 4.99 µM (active)
35 | COc1cc(NC(=O)COc2ccccc2[N+](=O)[O-])ccc1NC(=O)c1cccs1 | 17.7 µM (active)
36 | COc1ccc(/C=C(\NC(=O)c2cccs2)C(=O)Nc2ccccc2C)cc1OC | 0.177 µM (active)
